Screens as filed in PubChem.
Pf growth 96h – P. falciparum growth inhibition at 96 hours | hit rate 6.9% among 320,000 | P. falciparum luciferase reporter growth, 96 h | Potency, µM (series often up to 28.7 µM), for inactives: top-dose activity change, negative = inhibition, actives largely listed as inhibitors; further: on the % scale 0 is the no-effect control and ±100 the full control effect
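Erythrocytes infected with luciferase-expressing P. falciparum were dispensed at 2% hematocrit and 0.05% parasitemia (final), then incubated with compounds 96 hours at 37 C in 5% CO2. Luminescence after detection reagent addition reported growth.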
Sm TGR block – S. mansoni TGR enzyme inhibition; Q962Y6; purified TGR, DTNB reduction, TNB absorbance 405 nm; Potency, µM (highest dose often 114 µM), inactives show at the highest dose activity change, negative = inhibition, most hits filed as inhibitors; hit rate 3% among 360,000; further: on the % scale 0 is the no-effect control and ±100 the full control effect; nearly all actives have a fitted effect of over 60% in size
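TGR 20 nM + NADPH 100 uM (dispensed conc.), cpd preinc 15 min RT; start with NADPH (500 uM addition) then DTNB (15 mM addition). Kinetic TNB absorbance, 405 nm filter. Four-parameter Hill fit across titration.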
Pf growth 48h – P. falciparum growth inhibition at 48 hours (one generation). P. falciparum luciferase growth in erythrocytes, 48 h. AID 504832. Potency, µM (titrated, usually from 28.7 µM), without a hit: at the highest dose activity change, negative = inhibition, actives largely listed as inhibitors. hit rate 5.9% among 310,000; further: on the % scale 0 is the no-effect control and ±100 the full control effect
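Parasite viability was followed by luminescence of a genomically integrated firefly luciferase. Cultures held 0.1% parasitemia at 2% hematocrit (final), incubated under 5% CO2 at 37 C.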
SARS PLP yeast – blocks SARS-CoV papain-like protease in a yeast assay; S. cerevisiae expressing SARS-CoV PLpro, growth rescue; Potency, µM (series often up to 32.9 µM), without a hit: at the highest dose activity, positive = growth rescue, usual class: activators; hit rate 0.19% among 330,000; AID 485353; calls by dose curve; further: 0% is about no effect; nearly all actives have a fitted effect of over 55% in size
* marks the source's active call; other numbers are inactive results; ? = inconclusive; . = not tested or not shown; [ ] = dose if it differs, or a comment. Shown are actives, neighbours in structure and some others; about 12% of the full set was active somewhere. Unless noted, the call rests on the fitted dose curve; in most records, active means well fitted curve in the direction sought with a large enough effect; inconclusive means small, poorly fitted or top-dose-only effect, or another doubt; inactive means no such curve, though single readings can be large; an effect the other way counts as inactive or inconclusive. Potency means the concentration at half of the fitted maximal effect.

SMILES	Pf growth 96h	Sm TGR block	Pf growth 48h	SARS PLP yeast
COc1cccc(NC(=O)C(CCSC)NC(=O)C2CCC(C)CC2)c1 (configuration not stated)	.	23%	.	.
COc1ccc(CCNC(=O)Cn2nnc(-c3ccc(Cl)cc3)n2)cc1OC	.	10%	.	.
C=C1C(=O)O[C@@H]2C[C@@H](C)[C@H]3C=CC(=O)[C@]3(O)C[C@@H]12	?	35µM*	?	2%
COc1cc(C(=S)N2CCCC2)ccc1OCc1ccc(C)cc1	?	5%	?	-2%
CCOC(=O)C(N)CSC1CC(=O)N(c2ccc(OCC)cc2)C1=O (configuration not stated)	?	45µM*	?	-22%
Cc1cc(NCc2ccc3c(c2)OCO3)n2nc(C)nc2n1	0.37µM*	1%	-4%	2%
Cc1cc2c(cc1C)CSC(c1ccccc1O)SC2	.	15%	-21%	-9%
Cc1ccc(/C=c2\sc3nc(-c4ccco4)nn3c2=O)o1	?	8.9µM*	10%	-14%
CNC(=S)N(CCc1c(C)[nH]c2ccc(OC)cc12)Cc1cc(OC)c(OC)c(OC)c1	15µM*	-4%	10µM*	25%
CN(CC(=O)Nc1ccc(Cl)c(C(F)(F)F)c1)C(=O)CCNC(=O)c1ccco1	-25%	-5%	10µM*	2%
COc1ccc(OC)c(CNC(=O)c2ccc3nc(C(C)C)oc3c2)c1	.	-5%	.	.
COc1ccc2cc(C#N)c(N3CCN(C(=O)c4ccccc4C)CC3)nc2c1	31%	-1%	?	-2%
CCOC(=O)c1ccc(NC(=O)c2nc[nH]c2C(=O)N[C@@H](CC(C)C)C(=O)OC(C)(C)C)cc1	9.3µM*	12%	7.4µM*	1%
O=C(/C=C/c1ccc(Cl)cc1)NCCCN1CCOCC1	0%	-25%	18%	-3%
Cc1cccc(-c2nc(CN3CCN(Cc4cccc(F)c4)CC3)c(C)o2)c1	-88%	-25%	?	-1%
C(=C\c1ccccc1)/C=N/Nc1ccc2nncn2n1	19%	0%	?	1%
CCOc1ccc(C(=O)NC(=S)NCc2cccnc2)cc1	10µM*	?	30%	-1%
Cc1ccccc1OCC(=O)Nc1cccc(C(=O)OCc2cc(=O)n3c(C)csc3n2)c1	.	5%	.	.
COc1ccc2[nH]c(=O)c(CN(CCc3ccccc3)Cc3nnnn3CC3CCCO3)cc2c1 (configuration not stated)	.	0%	-1%	-7%
O=C(NCc1ccc2c(c1)OCO2)c1nc(S(=O)(=O)Cc2ccccc2)ncc1Cl	-7%	3.2µM*	-2%	-2%
Cn1c(=O)c2c(nc(CN3CCN(C(c4ccccc4)c4ccccc4)CC3)n2CCCO)n(C)c1=O	-5%	0%	2.9µM*	-1%
COc1ccc(-n2c(O)c(C(C)=NCCc3c[nH]c4ccccc34)c(=O)[nH]c2=O)cc1	?	0%	12µM*	-1%
COc1ccc(-c2cccc(NS(=O)(=O)c3cc(C)ccc3OC)c2)nn1	.	-4%	.	.
Cc1nc2nc(SCC(=O)NCCCN3CCCCC3)nn2c(C)c1Cc1ccccc1	-18%	2%	?	-7%
CCOC(=O)C(NC(=O)CC)C(O)c1cccc([N+](=O)[O-])c1 (configuration not stated)	-6%	-13%	4%	13%
SMILES	Pf growth 96h	Sm TGR block	Pf growth 48h	SARS PLP yeast
Cc1ccc(C(=O)NC(=S)NCc2ccco2)cc1	?	?	53%	15%
O=C(Nc1cccc(Cl)c1)C1COc2ccccc2O1 (configuration not stated)	1.7µM*	-26%	-2%	-10%
CN1CCN(c2ccccc2NC(=O)c2ccc(N3CCCCC3)c([N+](=O)[O-])c2)CC1	?	12%	13µM*	1%
COc1ccccc1C(=O)COC(=O)/C(=C/c1ccccc1)NC(C)=O	40%	-24%	18%	2%
Cc1ccc(NC(=O)c2cc(C(C)(C)C)nn2Cc2ccccc2)cc1	9.3µM*	2%	8.3µM*	-2%
CCOC(=O)C1CCN(C(C)C(=O)c2c[nH]c3ccccc23)CC1 (configuration not stated)	14%	-8%	-3%	7%
O=C(Cn1cnc([N+](=O)[O-])c1)c1ccc(F)cc1	106%	2%	-100%	-1%
Cc1ccc(C)c(NC(=O)CSc2nc3ccc(N4C(=O)c5ccccc5C4=O)cc3s2)c1	4.1µM*	-2%	41%	-6%
COc1cc2c(cc1OC)C(COc1ccc(C(C)C)cc1)NCC2 (configuration not stated)	12µM*	-10%	?	0%
COc1cccc(NC(=O)CN(C)C(=O)/C=C/c2ccc3ccccc3n2)c1	?	-14%	12µM*	.
CC(=O)c1cccc(NC(=O)N2CCCC2C(=O)Nc2cccc(C)c2C)c1 (configuration not stated)	2.9µM*	0%	3%	3%
CC(=O)N1c2ccc(S(=O)(=O)N(C)C3CCCCC3)cc2CC1C (configuration not stated)	14%	4%	-3%	-3%
COc1ccc(-c2[nH]c3ccccc3c2SCCNC(=O)c2cc(OC)c(OC)c(OC)c2)cc1	.	8%	.	.
COc1ccc(CC2(CO)CCN(S(=O)(=O)c3c(C)nn(C)c3Cl)CC2)cc1	-1%	7%	-8%	-1%
COc1ccc2c(CNCc3ccccc3OC)c(C(=O)O)n(Cc3ccc(F)cc3Cl)c2c1	.	0%	.	.
O=c1cc(CO)oc(C(Nc2ccccn2)c2ccsc2)c1O (configuration not stated)	146%	11µM*	0%	-1%
COc1ccc(NC(=S)N(CCc2c(C)[nH]c3ccc(C)cc23)Cc2cccs2)cc1	-96%	0%	0%	2%
CCOC(=O)c1oc2ccccc2c1NC(=O)c1ccc(S(=O)(=O)N2CCCC2)cc1	?	6%	8%	-1%
N#C/C(=C\c1cn(CCOc2ccccc2)c2ccccc12)C(=O)NCC1CCCO1 (configuration not stated)	?	3%	9.3µM*	-5%
CCN(CC)c1nc(C#N)cc(-c2ccc(OC)cc2)n1	7.4µM*	8%	13µM*	-11%
CCOC(=O)C1CCCN(Cc2cc(OC)c(O)c(OC)c2)C1 (configuration not stated)	33%	16µM*	4%	4%
O=C1CC(/C=C/c2ccco2)=Nc2ccccc2N1	28%	45µM*	.	2%
COC(=O)c1ccccc1NC(=O)C1=C(C)C(=O)OC12CCCCCC2	.	-6%	.	.
CN(C)CC(=O)N1c2ccccc2CCc2ccc(NC(=O)c3ccc(N)cc3)cc21	65%	5%	5.9µM*	-4%
Cc1cc(=O)n(Cc2cccc(Cl)c2)c2c1c(C)nn2-c1ccccc1	.	-3%	.	.
CC(=O)/C(=C/c1ccccc1)C(=O)Nc1ccccc1C	1%	45µM*	-32%[1.15 µM]	0%
O=C(CNC1=NCCC1)c1ccc(Cl)cc1	12µM*	-11%	?	9%
COCCNc1nc(N)c([N+](=O)[O-])c(NC2CCCCC2)n1	?	?	?	-3%
